Source: PubChem (several laboratories)
Mtb FBA inh – Mtb FBA enzyme inhibitors, primary screen, biochemical, fluorescence, strain H37Rv. AID 588726, 2011. 360,000 tested, 2.3% active. inhibition, % at 1 µM. purified M. tuberculosis FBA, fluorescence read-out; in the data active = inhibition above about 27%
Target sequence (P9WQA3 whole entry, looked up): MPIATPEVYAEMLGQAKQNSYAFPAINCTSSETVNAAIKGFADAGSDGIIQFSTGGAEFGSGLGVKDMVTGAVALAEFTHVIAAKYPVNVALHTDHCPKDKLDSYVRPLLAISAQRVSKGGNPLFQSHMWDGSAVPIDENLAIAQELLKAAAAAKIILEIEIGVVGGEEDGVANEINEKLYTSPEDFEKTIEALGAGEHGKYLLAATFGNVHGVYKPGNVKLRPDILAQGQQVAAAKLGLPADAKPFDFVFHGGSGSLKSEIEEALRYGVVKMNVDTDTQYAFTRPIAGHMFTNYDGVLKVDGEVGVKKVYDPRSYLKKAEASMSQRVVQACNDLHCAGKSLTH
Rv3671c inh – Rv3671c serine protease inhibitors, primary screen, biochemical, fluorescence polarization, M. tuberculosis H37Rv | 320,000 tested, 0.048% active | P9WHR9 | inhibition, % at 5.96 µM; in the data active = inhibition above about 38%;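 also: extracellular domain of Rv3671c used as enzyme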
UGM FP inh – M. tuberculosis UGM enzyme inhibitors, primary screen, biochemical, fluorescence polarization, single point | UDP-galactopyranose mutase (Mycobacterium tuberculosis (strain ATCC 25618 / H37Rv)), … | 320,000 tested, 0.06% active | purified UGM, fluorescence polarization probe displacement | inhibition, % at 10 µM; in the data active = inhibition above about 10%, passing the limit was not always enough
GDH-TPI counter – GDH-TPI coupling enzyme inhibitors, primary screen, artefact control for M. tuberculosis FBA inhibitor project, biochemical, absorbance, full deck; AID 588335, 2011; GDH-TPI coupled enzyme counterscreen, NADH absorbance; inhibition, % at 4.8 µM; 360,000 tested, 1.2% active; in the data active = inhibition above about 30%
A number is an active result; . = inactive; / = no result shown; + = active, no number; ! = not active in a repeat. Most compounds without a hit are left out; they make up all but 3.5% or so of the library.

SMILES	Mtb FBA inh	Rv3671c inh	UGM FP inh	GDH-TPI counter
COc1ccc(-c2cc(-c3ccccc3)[n+](C)c(-c3ccccc3)c2)cc1	34.6	.	.	.
N=c1c(C(=O)NCC2CCCO2)cc2c(=O)n3ccccc3nc2n1Cc1ccc(Cl)cc1 (stereo unspecified)	+	.	.	.
N#CC(=Cc1ccc(O)cc1)C(N)=C(C#N)C#N	.	.	.	37
COc1ccc(Cl)cc1C=CC=NNS(=O)(=O)c1ccc(C)cc1	.	/	/	37
C/C(=N\Nc1ccc(Cl)c(C(=O)O)c1)c1cccc([N+](=O)[O-])c1	.	.	.	42
COc1cc(/C=N/N=C/c2cc(OC)c(O)c(OC)c2)cc(OC)c1O	.	.	.	34.6
N#C/C(=C/c1ccco1)C(N)=S	.	.	.	.
CC(=Cc1ccccc1)C=C1SC(=S)N(CCCC(=O)Nc2ccc(C(=O)O)c(O)c2)C1=O	.	/	/	30.9
Cc1nc(N2CCC(C)CC2)c2c(C)c(C(=O)Nc3ccc4c(c3)OCCO4)sc2n1	.	.	.	.
COc1ccccc1C(=O)NCc1ccccc1	.	.	.	.
Oc1ccc(/C=N/NC(=S)NCc2ccco2)cc1	.	.	.	.
Cc1ccc(Cl)cc1NC(=O)CCC(=O)NCc1ccco1	.	.	.	.
O=C(N/N=C/c1cc2c(cc1[N+](=O)[O-])OCO2)c1ccc2c(c1)OCO2	.	.	.	.
COc1ccc(/C=C(/NC(=O)c2ccco2)C(=O)N2CCCCC2)cc1	.	.	.	.
O=S(=O)(c1ccc(NC(=S)N/N=C/c2ccc(O)c(O)c2)cc1)N1CCOCC1	.	.	.	37
O=C(NCCc1nc2ccccc2[nH]1)/C(=C/c1ccco1)NC(=O)c1ccc(Br)o1	.	.	.	33
COc1ccccc1C(=O)C1CCCN(C(=O)c2ccco2)C1 (stereo unspecified)	.	.	.	.
CCOc1cc(-c2nc3ccccc3s2)ccc1O	+	.	.	.
N=c1c(C(=O)NCC2CCCO2)cc2c(=O)n3ccccc3nc2n1Cc1ccccc1 (stereo unspecified)	+	.	.	.
O=C(Nc1ccc(C(=O)O)cc1)/C(=C\C=C\c1ccccc1)NC(=O)c1ccccc1Br	.	.	.	51.6
COc1ccc(CN(C)S(=O)(=O)c2nnc(NC(=O)c3cccc(F)c3)s2)cc1	.	.	.	.
OC1CCN(c2cc(-c3ccccc3)nc3cc(-c4ccc(F)cc4)nn23)CC1	.	.	.	.
O=C(CCNc1n[nH]c(=O)[nH]c1=O)N/N=C/c1ccc(Cl)cc1	.	.	.	.
Cc1ccc2c(c1)Cc1nc3ccccc3nc1-2	57.3	.	.	.
Cc1ccc(NC(=S)N/N=C/c2ccc(OCCC(C)C)cc2)c(C)c1	.	.	.	36
SMILES	Mtb FBA inh	Rv3671c inh	UGM FP inh	GDH-TPI counter
O=Cc1ccc(-c2cccs2)s1	+	/	/	.
N#Cc1c(-c2ccccc2Cl)c2c([nH]c1=O)-c1ccccc1OC2	+	.	.	.
COC(=O)C(NC(=O)c1ccccc1)=C(C)C	.	.	.	.
CC(C)COC(=O)N1CCCCC1c1cc(C(=O)NCc2cccnc2)no1 (stereo unspecified)	.	/	/	.
CN(C)CCNC(=O)/C(=C/c1ccc(-c2ccc(Cl)cc2)o1)NC(=O)c1ccccc1	.	.	.	.
CCOC(=O)c1ccc(Nc2nc(C(=O)OCC)nc3ccccc23)cc1	.	.	.	35
Nc1c(Cl)ncnc1N/N=C/c1ccncc1	.	.	.	48.0
Cc1nn(-c2ccccc2)c(=S)n1-c1ccccc1	.	.	.	.
CCN(CC)c1ccc(/C=N/Nc2ccc(C)cc2)c(O)c1	.	.	.	.
O=C(NCc1cnn(-c2ccccc2)c1)C1CCC(=O)N(C2CC2)C1 (stereo unspecified)	.	.	.	.
Cc1c(-n2c(SCC(=O)C(C)(C)C)nc3ccccc3c2=O)c(=O)n(-c2ccccc2)n1C	145	.	.	.
COc1ccc(-c2cc(=O)[nH]c(=S)[nH]2)cc1	.	.	.	.
Cc1ccc2[nH]c(=O)c(CN(Cc3cccnc3)Cc3nnnn3CC3CCCO3)cc2c1 (stereo unspecified)	.	.	/	.
O=c1oc2cc(Oc3ccc(C(F)(F)F)cc3[N+](=O)[O-])ccc2c2c1CCC2	.	.	.	.
Cc1nc(C/C(=N\Nc2ccccc2)c2ccc(O)cc2O)cs1	.	.	.	.
Cc1c2c(n3c(nc4ccccc43)c1C#N)N(CCCN(C)C)CC2	141	.	.	.
COc1ccc2cc(C(N)=O)/c(=N\NC(=O)c3ccccc3)oc2c1	112.2	.	.	.
COc1cc2c(cc1OC)-c1cc(OCCN3CCOCC3)nc(=O)n1CC2	+	.	.	32.4
Cc1oc2c(CN3CCCC3)c(O)ccc2c(=O)c1-c1ccc(Cl)cc1	86	.	.	.
C1=C(c2ccccc2)Nc2ncnn2C1c1ccccc1 (stereo unspecified)	.	.	.	.
CCO/C(C)=N/Oc1cncnc1	.	/	/	/
CCOC(=O)N1CCc2c(sc3c2C(=O)NC(c2ccccc2)N3)C1 (stereo unspecified)	58.4	.	.	.
COc1ccccc1/C=N/NC(=S)NCc1ccco1	.	.	.	38
COc1ccc(/C=N/NC(=S)Nc2ccccc2[N+](=O)[O-])cc1O	.	.	.	49
CCC(CC)CN1CCC(CN2C(=S)NC[C@@H]2CC(C)C)CC1	.	/	/	.
SMILES	Mtb FBA inh	Rv3671c inh	UGM FP inh	GDH-TPI counter
CC(C)(C)c1ccc(C(=O)n2cnc3ccccc32)cc1	.	.	.	.
COCCN(CCOC)Cc1c(O)ccc2c3c(c(=O)oc12)CCC3	+	.	.	.
COc1ccc(S(=O)(=O)/N=C2/NC(=O)/C(=C\c3cc(OC)c(OC)cc3[N+](=O)[O-])S2)cc1	.	.	.	.
CCOc1ccc(/C=N/NC(=O)C(=O)NCc2ccco2)cc1	.	.	.	33
CCCCCCN1C[C@H](n2cc(-c3ccc(F)cc3)nn2)[C@@H](O)C[C@@H]1c1ccc(Cl)cc1	.	/	/	.
COCCN1C=C(C(=O)OC)C(c2ccc(Cl)cc2)C(C(=O)OC)=C1	+	.	.	.
OC[C@@H]1CN(Cc2ccco2)C[C@H](n2cnc3c(NCc4ccncc4)ncnc32)O1	.	/	/	.
Cc1ccc(/C=N/NC(=O)c2ccco2)s1	.	.	.	38
COc1cccc(CNC(=O)C2CCCN(S(C)(=O)=O)C2)c1 (stereo unspecified)	.	.	.	.
CC(=O)NC1=C(N2CC2C)C(=O)C(NC(C)=O)=C(N2CC2C)C1=O (stereo unspecified)	.	/	/	32
CCOC(=O)c1sc(NC(=O)CSc2nc(C)cc(C)n2)c(C#N)c1C	.	.	.	31.8
Cc1ccc(CNC(=O)c2ccccc2N(C)S(C)(=O)=O)cc1	.	.	.	.
O=c1[nH]nc(N/N=C/c2ccc(Cl)cc2Cl)c(=O)[nH]1	.	.	.	38
